How the values were obtained:
Assay in all cases: PBM binding z-score (relative to random genomic background probes); higher = stronger binding; sequences stand for … in GC…GCGATTGACAGCGTAGAATGAAGG
[1] = tested on: RARb homodimer (NR concentration 270 nM)
Outline: (§1)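 For binding z-scores, the reference was random background probes on custom Agilent 4×180K protein-binding microarrays. These arrays were incubated 1 h with ligand-free nuclear receptor dimers in PBS pH 7.4, 2% milk, 0.02% Triton X-100, 1 mM DTT, 0.2 mg/mL BSA and 0.4 mg/ml salmon testes DNA. Fluorescence was scanned after antibody detection of each partner (one per run) and regression-normalized.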

[2] = tested on: RARg:RXRa (NR concentration 270 nM, RXRa partner concentration 90 nM)
Outline: as §1

[3] = tested on: RARg homodimer (NR concentration 270 nM)
Outline: as §1

[4] = tested on: RXRa DBDmut IVT, anti-RXR (DBD mutation: RXRa K156A/R161A, NR concentration 90 nM)
Outline: as §1

[5] = tested on: RXRa homodimer (NR concentration 180 nM)
Outline: as §1

[6] = tested on: THRa:RXRa (NR concentration 90 nM, RXRa partner concentration 90 nM)
Outline: as §1

[7] = tested on: THRa homodimer (NR concentration 90 nM)
Outline: as §1

[8] = tested on: VDR homodimer (NR concentration 270 nM)
Outline: as §1

Sequence	PBM binding z-score [1]	PBM binding z-score [2]	PBM binding z-score [3]	PBM binding z-score [4]	PBM binding z-score [5]	PBM binding z-score [6]	PBM binding z-score [7]	PBM binding z-score [8]
CCTACTGGGCCACGAACGGTCATTGATTCAGTGA	1.91	0.72	1	-0.535	-0.0982	0.584	-0.505	-0.169
TGAATGAGGTTATTAGATCAGGGAACGTTGCAAA	0.387	1.36	0.893	1.46	1.66	2	0.756	0.942
CCTTCTGGGCCAAAAAGGTCATTGATGCCGATAA	4.2	4.63	4.26	1.29	4.8	2.87	0.411	2.86
CCTACTGGGCCACAGGTCATTGATTCCAATGCTC	2.48	2.14	1.94	0.14	2.23	1.54	0.651	1.13
GCTAGCAGGCCATTTGGGTCACTCACTGACGGGC	1.96	0.722	1.04	0.199	0.604	1.73	0.972	0.0479
GGAACGATGGCAAGTTGATAGCAGAGTTTGATGG	-0.624	-0.353	-0.158	-0.0368	-0.123	-0.797	-0.814	0.0604
TCATATAGGCAATACAGGTGAAAGTCGGCATCTA	0.329	0.188	0.134	1.25	0.668	0.629	-0.127	-0.277
ACTAGCAGGCCAAGTTTGGGACACTCAAACAAAG	0.289	0.191	0.555	-0.499	-0.592	1.45	0.404	-0.549
CGAACTAGGTCATTGACAGGGCAGTGAATAGTAA	2.93	5.12	4.41	2.54	2.89	2.64	0.623	1.08
ACTAGCAGGCCAAGTTTGGGTTACTCAAACAAAG	0.5	0.339	0.295	-0.22	-0.21	0.547	-0.383	-0.21
GCTCGGAGGACAAGGTCAAAGCTTTGTCCGTAGA	3.35	4.56	4.54	1.32	4.4	3.57	2.09	2.02
GCAGACGGGTGAAACGCAGGTAACTCAGGGTGGC	-0.28	0.482	-0.283	-1.07	0.49	1.3	-0.706	-0.68
TCTTGTAGATCAGCAGGTTAAGATAGCTGGCCAA	-0.0544	-0.0434	-0.135	0.631	0.48	0.172	-0.238	-0.295
GTACCAAGGTCAATAGGTCGTTGATGAGTAGGCG	4.86	6.58	5.59	2.86	5.66	3.68	1.77	2.55
ATATGTAGGTTAGCTGGGATCATTCAGACTAGGC	0.428	0.559	0.765	0.0124	0.95	1.95	-0.1	0.36
TGAATGAGGTTAAAGATCAGGAAACGTGGCGTCG	0.6	2.53	1.23	1.25	3.88	2.41	0.21	0.62
ACAGACAGGTGATGAAGGTAACTTAGGCTATCAT	0.348	0.286	0.467	-0.093	0.298	0.532	0.0402	0.0918
GGAACGAGGGCATTCGAGTTGATAGCCTGGCGAT	0.74	0.929	1.41	3.31	0.739	3.25	-0.752	3.28
CGTCCAAGGTCAGAGAGGCCAGTGAATGCCGAGT	4.08	4.46	5.6	2.66	3.4	3.28	1.86	2.3

Sequence	PBM binding z-score [1]	PBM binding z-score [2]	PBM binding z-score [3]	PBM binding z-score [4]	PBM binding z-score [5]	PBM binding z-score [6]	PBM binding z-score [7]	PBM binding z-score [8]
CCGACTGGGGCAAAGATTACCATACTCAGTACGA	-0.379	0.0799	0.405	0.314	-0.0917	-0.407	-0.518	-0.37
TCATATAGGTAAAGGTGCAAGTCGAACGATATGA	0.0991	0.803	0.522	0.75	1.18	0.151	-0.746	0.385
ACAGACAGGTGATGAATGTAACTCAGGCTATCAT	-0.0762	0.375	0.506	-0.126	0.591	0.0526	-0.294	-0.0787
ATATGTAGGTTAGCTGCGGTCATTCAGACTAGGC	2.02	1.43	1.83	0.343	0.968	4.05	0.202	0.904
ACTAGTTGGTCAGCTAAGGTCACACACAATTCGG	4.54	4.33	4.53	1.25	4.2	5.21	5.38	2.63
AGTCAAAATTCAGGACGAGGTAACGTAAAGCACG	-0.0538	0.203	0.422	-0.303	0.601	1.99	1.64	0.0292
ACTAGCAGGGCAAGTTTGGGTCACTCAAACAAAG	2.59	3.35	2.64	0.437	1.38	3.17	1.08	0.258
AGAATGAGGTTAAGATCAGGGGAACAGAATACAT	1.37	2.14	1.59	1.58	2.52	2.8	1.34	0.727
AGAATGAGGTTAAGATCAGGGAGACAGAATACAT	1.15	1.94	1.5	1.06	2.49	2.55	0.979	0.818
ACTATTAGTTGACTTAGGGCAATCGATACGACGC	0.586	0.781	0.924	0.592	0.921	1.31	0.18	0.448
CCTACTGGGCCAAAGATCATTGATTCCAATGCTC	-0.626	0.0876	-0.132	-0.275	0.0908	-0.415	-0.657	-0.324
GATACAGGGTCAGCTATAGGCCAGAGTATGGAAA	2.93	5.42	4.73	1.34	4.02	2.6	0.272	0.536
AGAACGAGGGAAATGAGTTGATAGCACGGGTGGC	-0.754	-0.0436	0.0126	-0.228	-0.0737	-0.188	-0.839	0.141
AGAATGAGGTTATTAAGATAAGGGAATTGCGGTC	0.848	1.41	0.946	1.84	1.8	1.95	0.273	0.849
CCTGCTAGGTCAATGGTCAGCTATAGCAGCTCGC	3.2	3.54	4.59	1.75	2.21	2.26	0.61	0.24
CCTGCTGGGCCACGAAAGGTCATTGATTCAGTGA	4.56	4.89	4.55	0.711	5.39	3.87	0.572	2.37
GATACAGGGTCAAGCCCAGAGTACGCGTATTGAT	3.52	5.73	5.47	2.9	6.59	3.45	0.87	2.39
AGTCAACGTTCAGGACGAGGTAACGTAAAGCACG	-0.0275	0.297	0.412	-0.658	0.0619	2.08	1.42	-0.0352
ATCTCTAGGTAAGACTCAGTTCGGTGAAGAACGC	0.505	0.0648	0.192	0.349	-0.00788	0.483	0.697	0.648

Sequence	PBM binding z-score [1]	PBM binding z-score [2]	PBM binding z-score [3]	PBM binding z-score [4]	PBM binding z-score [5]	PBM binding z-score [6]	PBM binding z-score [7]	PBM binding z-score [8]
CTCGAAAGGTCGTGCGCAGGTGAGTATACCAAAC	2.93	5.81	3.83	1.76	5.1	3.58	0.11	0.912
GCATATAGGTAATACAAGGTGAAACTCCGATTGT	0.806	0.886	0.775	0.602	1.06	4.51	1.21	0.121
CGTCCAAGGTCATAGGAGGTTAGTGAAGACAGAT	4.27	5.73	5.72	3.76	5.53	4.76	3.13	2.99
TGGCCTAGGTCAGATCGGGCCAGTATACGCTATA	1.79	2.62	4.12	-0.787	1.19	3.53	-0.553	-0.622
CCTATTAGTTGACCTTAAGGGCAACCGAAGCTCG	4.16	4.56	3.45	1.41	4.9	4.36	5.34	2.12
GCTATTAGTTGAAAGTGCAACCGAATGATTCTCG	0.667	0.42	0.38	1.14	0.575	0.147	-0.293	0.388
ATACCAAGGTGATCGTGAGGCCGTTGATACTAAC	0.758	0.629	0.127	0.132	0.254	2.05	1.14	0.643
CCTCGGAGGACAACGGGAGGTCAGAGCTGCCAGA	3.43	3.93	3.4	-0.419	1.76	3.04	1.32	1.08
TCTTGTAGATCCAAGGTTAAGAAAGCCGAAGCCT	0.743	0.336	0.0629	0.928	1.13	1.27	0.204	0.0451
TCCTGTAGATCAATAGAGGTTAAGAAAGTGCGCT	1.25	0.701	0.381	1.41	1.19	2.29	-0.00152	0.39
CCTTACGGGTCAAGGTTATAGAACGGGTGGTACG	3.67	4.92	4.97	0.482	5.58	3.02	0.782	1.14
CGTACTGGGCCATCAGGTCATTGATATCAACGTT	2.7	2.08	2.17	0.587	1.44	3.17	3.18	1.98
GCTAGTTGGTCAATAAAAGGTCACACACCGGTCG	5.51	6.07	5.18	0.854	5.51	3.66	1.83	2.11
TCGAGTAGGTTAGTCGGGTCATTCAGCCAACATA	2.2	1.93	1.5	0.747	2.1	3.06	1.48	2.35
ACAGACAGGTGGGTGAAGGTAACTCAGCTGGACG	0.378	0.052	0.248	-0.598	0.193	0.52	-0.174	-0.176
CCAACTGGGCCAAGGTCATTGATCAGTCAAAGCA	3.25	3.49	2.52	1.67	3.17	3.45	2.23	2.57
ATAATGAGGTTACCAAAGATCAGGGAAACGCTTG	1.15	2.37	1.95	1.32	2.72	2.8	1.1	0.486
CGTCAAAGTTCAAGGTAACATAACAGAAAGCAGC	3.84	5.43	6.33	4.63	4.69	2.92	1.05	2.9

Source: the supplement of paper PMC6555819
